Test results reported in the supplement of paper PMC6609913.
Where a name gives a salt, the structure may show the parent alone. ± gives the standard deviation of the averaged measurements. Over roughly 1,300 compounds, “normalised cell viability” has its median near 1; the lowest 2% begin near 0.14. The sample as a whole holds a higher share of the lowest values than the screen did.

Tested on: V-C8 (BRCA2-deficient hamster cells)
Test: normalised cell viability (fraction of plate median); higher = more viable cells (less toxic)
Conditions: 5 µM
In short: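 BRCA2-deficient hamster V-C8 cells and BRCA2-restored V-C8 cells were plated in 96-well plates, and library drugs were added 24 h later at 5 μM in 100 μl medium. Exposure lasted 3 days in screen 1 and 6 days in screen 2, next to solvent-only wells. Viability was then read by resazurin assay, median-plate normalised and averaged across triplicate wells.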

Row | Structure (SMILES) | normalised cell viability (treatment time: 3 days) | normalised cell viability (treatment time: 6 days)
1 | CC(=O)OCC(=O)[C@@]1(O)CC[C@H]2[C@@H]3CCC4=CC(=O)CC[C@]4(C)[C@@]3(F)[C@@H](O)C[C@@]21C [Fludrocortisone acetate] | 0.957 ± 0.08 | 1.11 ± 0.041
2 | C#CCN[C@@H]1CCc2ccccc21 [Rasagiline] | 1.08 ± 0.055 | 1.06 ± 0.038
3 | O=C1[C@H](CC[C@H](O)c2ccc(F)cc2)[C@@H](c2ccc(O)cc2)N1c1ccc(F)cc1 [Ezetimibe] | 1.02 ± 0.093 | 1.03 ± 0.022
4 | NC(=O)c1cnccn1 [Pyrazinamide] | 1.12 ± 0.057 | 1.05 ± 0.071
5 | Clc1ccc(CO/N=C(\Cn2ccnc2)c2ccc(Cl)cc2Cl)c(Cl)c1 [Oxiconazole Nitrate] | 0.807 ± 0.043 | 0.898 ± 0.043
6 | COC(=O)C1=C(C)NC(C)=C(C(=O)OCC(C)C)C1c1ccccc1[N+](=O)[O-] (configuration not stated) [Nisoldipine] | 0.889 ± 0.059 | 0.894 ± 0.019
7 | CN[C@@H]1[C@@H](O)[C@@H](O[C@@H]2[C@@H](O)[C@H](O[C@H]3OC(CN)=CC[C@H]3N)[C@@H](N)C[C@H]2N)OC[C@]1(C)O [Sisomicin sulfate] | 0.157 ± 0.0072 | 0.145 ± 0.0056
8 | CN(C)CCn1nnnc1SCC1=C(C(=O)O)N2C(=O)[C@@H](NC(=O)Cc3csc(N)n3)[C@H]2SC1 [Cefotiam hydrochloride] | 0.996 ± 0.028 | 1.12 ± 0.093
9 | CN(C)CCN1C(=O)c2ccccc2N(C)c2ccccc21 [Dibenzepine hydrochloride] | 0.191 ± 0.011 | 0.215 ± 0.0073
10 | CN[C@@H]1[C@@H](O[C@H]2O[C@H](CO)[C@@H](N)[C@H](O)[C@H]2O)OC2C[C@@H](N)[C@@H](O[C@H]3[C@H](O)[C@@H](O)[C@H](N)C[C@@H]3N)OC2[C@@H]1O (some centres not stated) [Apramycin] | 0.995 ± 0.057 | 1.03 ± 0.019
11 | CC(=O)[C@@]12O[C@](C)(c3ccccc3)O[C@@H]1C[C@H]1[C@@H]3CCC4=CC(=O)CC[C@]4(C)[C@H]3CC[C@@]12C [Algestone acetophenide] | 0.915 ± 0.05 | 0.945 ± 0.094
12 | CCCNC(C)(C)COC(=O)c1ccccc1 [Meprylcaine hydrochloride] | 1 ± 0.042 | 1.25 ± 0.47
13 | Cc1cc(NS(=O)(=O)c2ccc(N)cc2)no1 [Sulfamethoxazole] | 1.02 ± 0.028 | 0.959 ± 0.076
14 | CN1CCN(C(c2ccccc2)c2ccc(Cl)cc2)CC1 (configuration not stated) [Chlorcyclizine hydrochloride] | 0.947 ± 0.019 | 0.979 ± 0.073
15 | CC(=O)OC[C@H]1O[C@@H]([S-])[C@H](OC(C)=O)[C@@H](OC(C)=O)[C@@H]1OC(C)=O.CCP(CC)CC.[Au+] [Auranofin] | 0.117 ± 0.0046 | 0.141 ± 0.0027
16 | Clc1ccc(C(Cn2ccnc2)OCc2csc3c(Cl)cccc23)c(Cl)c1 (configuration not stated) [Sertaconazole nitrate] | 0.737 ± 0.18 | 0.821 ± 0.12
17 | CN1CCCCC1CCN1c2ccccc2Sc2ccc([S+](C)[O-])cc21 (configuration not stated) [Mesoridazine besylate] | 1.07 ± 0.07 | 1.07 ± 0.017
18 | C[n+]1ccccc1/C=N/O [Pralidoxime chloride] | 1.03 ± 0.029 | 1.02 ± 0.06
19 | CCSc1ccc2c(c1)N(CCCN1CCN(C)CC1)c1ccccc1S2 [Thiethylperazine dimalate] | 0.932 ± 0.029 | 1.1 ± 0.35
20 | CC(C)NCC(O)COc1ccc(CCOCC2CC2)cc1 (configuration not stated) [Betaxolol hydrochloride] | 0.1577 ± 0.00096 | 0.136 ± 0.014
21 | Nc1ccn([C@@H]2O[C@H](CO)[C@@H](O)[C@@H]2O)c(=O)n1 [Cytarabine] | 0.206 ± 0.0091 | 0.196 ± 0.022
22 | O=C1c2cccc(O)c2C(=O)c2c(O)cccc21 [1,8-Dihydroxyanthraquinone] | 0.838 ± 0.065 | 0.78 ± 0.021

Row | Structure (SMILES) | normalised cell viability (treatment time: 3 days) | normalised cell viability (treatment time: 6 days)
23 | CC(C)NC[C@@H](O)COc1cccc2ccccc12 [(R)-Propranolol hydrochloride] | 0.914 ± 0.085 | 1.06 ± 0.085
24 | CC(C)(O)c1ccccc1CC[C@@H](SCC1(CC(=O)O)CC1)c1cccc(/C=C/c2ccc3ccc(Cl)cc3n2)c1 [Montelukast] | 1.09 ± 0.11 | 1.1 ± 0.052
25 | Cc1c(N)c(=O)n(-c2ccccc2)n1C [Ampyrone] | 1.01 ± 0.12 | 1.06 ± 0.055
26 | NC1CCN(c2nc3c(cc2F)c(=O)c(C(=O)O)cn3-c2ccc(F)cc2F)C1 (configuration not stated) [Tosufloxacin hydrochloride] | 1.01 ± 0.048 | 1.08 ± 0.024
27 | CC1(C)[C@@H](OC(=O)CCC(=O)O)CC[C@]2(C)[C@H]3C(=O)C=C4[C@@H]5C[C@@](C)(C(=O)O)CC[C@]5(C)CC[C@@]4(C)[C@]3(C)CC[C@@H]12 [Carbenoxolone disodium salt] | 1 ± 0.041 | 1.15 ± 0.26
28 | CCc1cccc(CC)c1NC(=O)CN(CC(=O)O)CC(=O)O [Etifenin] | 1.07 ± 0.047 | 1.04 ± 0.043
29 | CCCCc1nc(Cl)c(CO)n1Cc1ccc(-c2ccccc2-c2nnn[nH]2)cc1 [Losartan] | 1.019 ± 0.0051 | 1.052 ± 0.0052
30 | CCCC(=O)Nc1ncnc2c1ncn2[C@@H]1O[C@@H]2COP(=O)(O)O[C@H]2[C@H]1OC(=O)CCC [Bucladesine sodium salt] | 0.995 ± 0.021 | 1.04 ± 0.014
31 | C[C@@H]1NC(=O)NC1=O [Methylhydantoin-5-(L)] | 1 ± 0.089 | 1.07 ± 0.013
32 | CC1=C(C(=O)O)N2C(=O)[C@@H](NC(=O)[C@H](N)c3ccccc3)[C@H]2SC1 [Cephalexin monohydrate] | 1.25 ± 0.026 | 1.09 ± 0.1
33 | Nc1ccn([C@H]2CC[C@@H](CO)O2)c(=O)n1 [Zalcitabine] | 1.02 ± 0.059 | 1.04 ± 0.044
34 | Cc1cccc(N(C)C(=S)Oc2ccc3ccccc3c2)c1 [Tolnaftate] | 1 ± 0.041 | 0.983 ± 0.02
35 | Nc1nc(=S)c2ncn([C@@H]3O[C@H](CO)[C@@H](O)[C@H]3O)c2[nH]1 [Thioguanosine] | 0.307 ± 0.013 | 0.28 ± 0.017
36 | Cc1ccccc1N1C(=O)c2cc(S(N)(=O)=O)c(Cl)cc2NC1C (configuration not stated) [Metolazone] | 1.11 ± 0.073 | 1.06 ± 0.07
37 | c1ccc(CC2=NCCN2)cc1 [Tolazoline hydrochloride] | 1 ± 0.025 | 0.98 ± 0.038
38 | O=C1c2c(O)ccc(O)c2C(=O)c2c(NCCNCCO)ccc(NCCNCCO)c21 [Mitoxantrone dihydrochloride] | 0.143 ± 0.0017 | 0.116 ± 0.011
39 | CCCCC(CC)CNC(=N)NC(=N)NCCCCCCNC(=N)NC(=N)NCC(CC)CCCC (configuration not stated) [Alexidine dihydrochloride] | 0.124 ± 0.0044 | 0.132 ± 0.0043
40 | CSc1ccc2c(c1)N(CCC1CCCCN1C)c1ccccc1S2 (configuration not stated) [Thioridazine hydrochloride] | 0.121 ± 0.0035 | 0.0951 ± 0.0067
41 | CCC(C)(CN(C)C)OC(=O)c1ccccc1 (configuration not stated) [Amyleine hydrochloride] | 1.074 ± 0.0072 | 1.02 ± 0.036
42 | OCCN1CCN(CC/C=C2/c3ccccc3Sc3ccc(Cl)cc32)CC1 [Zuclopenthixol hydrochloride] | 0.605 ± 0.014 | 0.61 ± 0.032
43 | COC(=O)CCc1ccc(OCC(O)CNC(C)C)cc1 (configuration not stated) [Esmolol hydrochloride] | 1.04 ± 0.077 | 0.939 ± 0.08
44 | O=C(O)CCNC(=O)c1ccc(/N=N/c2ccc(O)c(C(=O)O)c2)cc1 [Balsalazide Sodium] | 0.973 ± 0.027 | 0.953 ± 0.13

Row | Structure (SMILES) | normalised cell viability (treatment time: 3 days) | normalised cell viability (treatment time: 6 days)
45 | COc1cc2nc(N(C)CCCNC(=O)C3CCCO3)nc(N)c2cc1OC (configuration not stated) [Alfuzosin hydrochloride] | 0.987 ± 0.056 | 1.08 ± 0.08
46 | O=C1c2c(O)cccc2Cc2cccc(O)c21 [Anthralin] | 1.03 ± 0.019 | 1.003 ± 0.0083
47 | CCC(Cc1c(I)cc(I)c(N)c1I)C(=O)O (configuration not stated) [Iopanoic acid] | 0.999 ± 0.036 | 1.07 ± 0.033
48 | C#C[C@]1(O)CC[C@H]2[C@@H]3CCc4cc(OC)ccc4[C@H]3CC[C@@]21C [Ethynylestradiol 3-methyl ether] | 0.844 ± 0.02 | 0.886 ± 0.17
49 | CCN(CC)C(=O)/C(C#N)=C/c1cc(O)c(O)c([N+](=O)[O-])c1 [Entacapone] | 0.957 ± 0.024 | 1.06 ± 0.059
50 | CC(C)/N=c1\cc2n(-c3ccc(Cl)cc3)c3ccccc3nc-2cc1Nc1ccc(Cl)cc1 [Clofazimine] | 0.148 ± 0.0016 | 0.133 ± 0.017
51 | CNCCC=C1c2ccccc2C=Cc2ccccc21 [Norcyclobenzaprine] | 0.959 ± 0.045 | 0.835 ± 0.035
52 | Cc1cnc(C(=O)NCCc2ccc(S(=O)(=O)NC(=O)NC3CCCCC3)cc2)cn1 [Glipizide] | 1.093 ± 0.0089 | 1.13 ± 0.034
53 | O=C1CN(/N=C/c2ccc([N+](=O)[O-])o2)C(=O)N1 [Nitrofurantoin] | 0.937 ± 0.025 | 1.15 ± 0.29
54 | Nc1ccn([C@@H]2CS[C@H](CO)O2)c(=O)n1 [Lamivudine] | 0.147 ± 0.0082 | 0.139 ± 0.012
55 | CC(C)NCC(O)COc1ccc(COCCOC(C)C)cc1 (configuration not stated) [Bisoprolol fumarate] | 1.04 ± 0.044 | 1.16 ± 0.049
56 | c1ccc2c(c1)CCCc1cc(NCCN3CCOCC3)nnc1-2 | 0.351 ± 0.016 | 0.496 ± 0.056
57 | CN1C2CCCC1CC(NC(=O)c1nn(C)c3ccccc13)C2 (configuration not stated) [Granisetron] | 0.973 ± 0.092 | 1.03 ± 0.051
58 | CO[C@H]1/C=C/O[C@@]2(C)Oc3c(C)c(O)c4c(c3C2=O)C2=NC3(CCN(CC(C)C)CC3)NC2=C(NC(=O)/C(C)=C\C=C\[C@H](C)[C@H](O)[C@@H](C)[C@@H](O)[C@@H](C)[C@H](OC(C)=O)[C@@H]1C)C4=O [Rifabutin] | 0.973 ± 0.096 | 0.876 ± 0.032
59 | CC(CCc1ccc(O)cc1)NCCc1ccc(O)c(O)c1 (configuration not stated) [Dobutamine hydrochloride] | 1.01 ± 0.031 | 0.976 ± 0.027
60 | N=C(N)c1ccc(OCCCCCOc2ccc(C(=N)N)cc2)cc1 [Pentamidine isethionate] | 0.596 ± 0.07 | 0.597 ± 0.085
61 | CN1CCN(C2=Nc3ccccc3Oc3ccc(Cl)cc32)CC1 [Loxapine succinate] | 1.17 ± 0.063 | 1.15 ± 0.03
62 | Cc1ccnc2c1NC(=O)c1cccnc1N2C1CC1 [Nevirapine] | 0.942 ± 0.023 | 0.994 ± 0.039
63 | Cc1cc(C2CCCCC2)n(O)c(=O)c1 [Ciclopirox ethanolamine] | 0.207 ± 0.012 | 0.23 ± 0.015
64 | C=CCOC(Cn1ccnc1)c1ccc(Cl)cc1Cl (configuration not stated) [Enilconazole] | 0.93 ± 0.04 | 0.943 ± 0.015
65 | CC1=Nc2ccc(Cl)cc2S(=O)(=O)N1 [Diazoxide] | 0.95 ± 0.024 | 1.01 ± 0.054
66 | CC(NCCC(c1ccccc1)c1ccccc1)c1ccccc1 (configuration not stated) [Fendiline hydrochloride] | 0.197 ± 0.018 | 0.496 ± 0.16
